Rows were chosen to be rich in hits. Some 4.1% of all compounds tested hit in one or more screens of this group.
Peg3 prom inh = reduces Peg3 promoter-driven luciferase expression in HeLa; AID 588405; inhibition, % at 20 µM; HeLa PEG-Prom luciferase reporter, luminescence, overnight; 1.7% of 360,000 active;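 active = inhibition of at least 50% at 20 µM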
TWEAK-Fn14 inh = inhibitors of TWEAK-Fn14 interaction signaling; TWEAK-stimulated Fn14 reporter cells, luciferase luminescence, 8 h; inhibition, % at 10 µM; 2% of 360,000 active; in the data active = inhibition above about 50%
TROY signal inh = blocks TROY-dependent signaling in reporter cells; Q293 LMP1-TROYcd NF-kB luciferase reporter, 4 h; inhibition, % at 10 µM; 0.98% of 360,000 active;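 active = compounds whose plate-normalised and pattern-corrected inhibition of the luciferase reporter signal at the single screening dose is 50% or more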
TRPM1 prom inh = MITF TRPM1 promoter inhibition in SK-MEL-5 cells. inhibition, % at 12.5 µM. AID 488899. 0.83% of 330,000 active. SK-MEL-5 TRPM1 promoter luciferase, 24 h;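 active = mean inhibition across replicates of 60% or more, whatever share of single replicates reaches that level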
Shn3 inh set2 = Schnurri-3 reporter inhibition in Clone20 osteoblasts | Clone20 osteoblast Shn3 3'UTR firefly luciferase, 24 h | inhibition, % at 12.5 µM | 0.52% of 360,000 active;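 active = mean inhibition of at least 75% with every replicate also reaching 75%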;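 also: 0% = median of neutral control wells and 100% = pilot-screen positive control compound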
LMP1 NFkB inh = reduces LMP1-driven NF-kappaB luciferase signal. LMP1-induced NF-kappaB luciferase reporter cells, luminescence. inhibition, % at 12.5 µM. AID 504558. 0.69% of 350,000 active; in the data active = inhibition above about 41%;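 also: 0% = neutral control wells and 100% = reference inhibitor control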
The depositor's hits bear a star; nt = no result shown; ! = repeats disagree.

SMILES	Peg3 prom inh	TWEAK-Fn14 inh	TROY signal inh	TRPM1 prom inh	Shn3 inh set2	LMP1 NFkB inh
O=C(CSc1ncn[nH]1)NCCc1ccc(Cl)cc1	9.3	-1.0	-2.9	1.2	-6.9	-7.8
COc1ccc(CCN=C(N)NS(=O)(=O)c2ccc(C)c(C)c2)cc1	14.7	0.2	0.6	-9.3	6.7	6.4
[O-]/[N+](=C\c1ccncc1)c1ccc(Br)cc1	-323.0	-15.2	-34.5	-71.1	-101.9	-54.7
O=C(Cc1csc(Nc2nc(=S)[nH]c3ccccc23)n1)NCc1cccc(Cl)c1	45.2	-27.4	8.7	14.2	11.2	-44.3
CC1=C(C)CC(C(=O)N2CCN(Cc3ccccc3)CC2)C(C(=O)O)C1 (configuration not stated)	-3.5	-4.8	-9.7	7.3	-3.0	65.4*
CCc1ccc(S(=O)(=O)Nc2ccc(O)c3ccccc23)cc1	21.4	94.1*	-10.6	15.8	37.2	19.6
CC1Cc2ccccc2N1S(=O)(=O)c1cccc(C(=O)N2CCN(c3ncccn3)CC2)c1 (configuration not stated)	21.7	-3.0	21.9	17.1	3.1	28.5
CCCCCn1c(=N)n(CC(O)COc2ccccc2OC)c2ccccc21 (configuration not stated)	43.0	-5.4	6.8	6.0	86.3*!	-4.6
CC(C)N(C(=O)c1sc2cc([N+](=O)[O-])ccc2c1Cl)C(C)C	12.1	-10.5	-18.4	8.0	14.5	13.6
CCN1CCN(c2cc(N3CCN(C(=O)c4ccco4)CC3)c3c4c(onc24)-c2ccccc2C3=O)CC1	29.9	3.1	18.5	88.8*	8.8	-7.4
O=C(Nc1sc2c(c1C(=O)O)CCC2)c1ccccc1	-144.1	35.6	-34.2	-10.4	-15.4	-1.8
C=CCC[C@H](Cc1ccc(F)cc1)C(=O)OC[C@H](Cc1c[nH]c2ccccc12)NC(=O)[C@H](CC=C)CC(=O)N(CCO)Cc1ccccc1	44.9	57.0*	32.6	13.2	82.8	0.6
CNC(=O)NC(=O)C(C)OC(=O)CCCSc1nc2ccccc2s1 (configuration not stated)	14.5	54.9*	30.8	40.5	-14.2	4.3
Cc1cc(C)n2nc(SCC(=O)N3CCCCC3C)nc2n1 (configuration not stated)	-15.7	4.0	-7.8	nt	-5.2	-8.4
COC(=O)c1sc(NC(=O)c2cc(-c3ccccc3)nc3ccccc23)c(C#N)c1C	35.1	35.5	51.5*	46.0	79.4	19.0
CN(C#N)c1nc(Cl)nc(Nc2cccc(Cl)c2)n1	99.2*	-8.0	-12.6	7.7	-26.0	-4.2
FC(F)(F)c1ccccc1Cc1c(-c2ccc(Cl)cc2)nc2ccc(Br)cn12	-65.1	-1.8	11.9	nt	-10.8	nt
COc1cccc(-c2cc(N3CCN(C(=O)c4ccoc4)CC3)n3nc(-c4cccc(Cl)c4)cc3n2)c1	30.2	14.1	0.0	nt	81.7	6.1
Cn1nnnc1Sc1ncnc2scc(-c3cccs3)c12	nt	nt	nt	88.3*	28.3	53.3*
O=C1N(c2ccccc2)C[C@@H]2C[C@@H](c3cccs3)N3CCC[C@@]123	72.9*	26.4	0.9	3.0	47.9	0.3
COCCOC(=O)C1=C(C)NC(SCC(=O)NC(C)(C)C)=C(C#N)C1c1ccco1 (configuration not stated)	24.7	10.3	4.7	1.3	-8.6	-2.8
Cc1cc(Cl)n2c(nc3cc(F)c(F)cc32)c1C#N	110.3*	68.8*	36.5	98.0*	96.3*	6.5
COc1ccc(-c2cc(C(=O)Nc3sc4c(c3C#N)CCCC4)c3ccccc3n2)cc1	10.6	-18.1	-12.1	16.1	-9.6	9.4
O=C(N/N=C/c1ccc(F)cc1)c1cc(-c2ccc3c(c2)OCO3)n[nH]1	4.4	-17.1	-12.4	-8.2	-1.7	7.0
CCOC(=O)c1cc([N+](=O)[O-])sc1N	-15.8	2.1	-4.7	15.3	0.1	3.0
SMILES	Peg3 prom inh	TWEAK-Fn14 inh	TROY signal inh	TRPM1 prom inh	Shn3 inh set2	LMP1 NFkB inh
CCOc1ccccc1NC(=O)c1nc(S(=O)(=O)Cc2cccc(C)c2)ncc1Cl	106.2*	78.5*	70.5*	93.4*	97.6*	66.3*
O=C(/C(=N/N=C/c1ccc(O)c(O)c1O)c1ccccc1)c1ccccc1	18.4	9.5	21.2	13.3	77.7	-17.3
CCOC(=O)CNC(=O)N1CCCC(Cc2ccccc2)(C(=O)OCC)C1 (configuration not stated)	4.8	-1.0	-19.9	12.1	-4.9	5.7
COc1ccc(S(=O)(=O)N2CCCCCC2)cc1N(C)S(=O)(=O)c1ccc(Cl)cc1	11.9	3.6	12.0	15.9	60.2	-3.8
CC1CCN(CCCNC(=O)c2cc3c(s2)-c2ccccc2OC3)CC1	61.9*	-16.0	-11.3	45.5	-15.0	-1.3
COc1ccc(N2CC(C(=O)N3CCN(c4ccccc4F)CC3)CC2=O)cc1 (configuration not stated)	21.8	19.6	-0.2	2.0	-7.7	-0.1
C[C@H]1CCC[C@]2(C)C[C@H]3OC(=O)C(CN4CCCCCC4)[C@H]3C=C12 (some centres not stated)	5.7	72.7*	-1.7	78.0*	-93.5	1.6
O=S(=O)(Nc1cccc(-c2ccc3nncn3n2)c1)c1ccccc1F	-10.4	-10.0	-6.1	-0.1	12.5	4.4
CCOC(=O)C1=C(COC(=O)COc2ccc(C#N)cc2)NC(=O)NC1C (configuration not stated)	8.9	90.3*	-0.9	-0.6	-4.4	-0.6
O=C(/C=C/c1ccc(Cl)cc1)c1cccnc1	43.6	-8.2	3.3	3.3	-12.2	2.0
Nc1ncnc2nc[nH]c12	-8.0	-6.3	1.5	4.2	-6.2	58.7*!
COc1ccc(Cl)cc1/C=C1/C(=O)ON=C1C	25.1	14.2	-14.7	-0.9	-19.2	0.6
COCCN1C[C@@H](CO)O[C@@H](n2cnc3c(NC(C)C)ncnc32)C1	0.1	-13.9	10.9	nt	-3.8	nt
Cn1cnc([N+](=O)[O-])c1S(=O)(=O)Oc1cccc2ccccc12	104.8*	66.5*	74.2*	92.8*	97.1*	0.8
COc1ccc(C2=Nn3c(nnc3-c3ccccc3Cl)SC2)cc1OC1CCOC1 (configuration not stated)	-48.7	-44.0	-34.4	-3.7	-11.9	11.4
O=C(O)CCC(=O)N1CC=C(c2ccccc2)CC1	-7.8	5.3	9.2	-4.2	6.6	-5.3
O=C(Nc1ccccn1)c1csc2c1CCCC2	-242.3	-21.9	-51.5	-42.1	-21.4	-43.8
N#C/C(=C\c1ccncc1)c1nc2ccccc2o1	12.0	-17.5	-16.9	nt	-36.9	nt
